# Experimental data as given in PMC5540273 (PLoS ONE, 2017).
# Columns and labels:
# Conditions in all cases: concentration: 1 μM, replicates: in singlicate; n = 1
# FLT3-autoinhibited = test system: FLT3-autoinhibited
# FLT3 = test system: FLT3
# FLT4 = test system: FLT4
# FRK = test system: FRK
# FYN = test system: FYN
# GAK = test system: GAK
# GCN2(Kin.Dom.2,S808G) = test system: T1, GCN2(Kin.Dom.2,S808G)
# T1 construct: gene EIF2AK4
# GRK1 = test system: GRK1
# GRK2 = test system: T2, GRK2
# T2 construct: gene ADRBK1
# GRK3 = test system: T3, GRK3
# T3 construct: gene ADRBK2
# 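Further: KINOMEscan kinase panel screen.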
SMILES,%Inh (FLT3-autoinhibited) [%],%Inh (FLT3) [%],%Inh (FLT4) [%],%Inh (FRK) [%],%Inh (FYN) [%],%Inh (GAK) [%],"%Inh (GCN2(Kin.Dom.2,S808G)) [%]",%Inh (GRK1) [%],%Inh (GRK2) [%],%Inh (GRK3) [%]
Cc1cccc(-c2nc(Nc3ccc4ncsc4c3)c3ccccc3n2)n1 [GW867588],12,2,0,0,4,0,4,0,9,0
c1ccc(-c2n[nH]cc2-c2ccnc3ccccc23)nc1 [GW271431],5,3,25,10,43,79,3,0,0,34
O=c1cc(N2CCOCC2)nc2n(Cc3cccc(C(F)(F)F)c3)ccn12 [GSK2297543],12,0,0,0,42,0,0,0,0,0
O=C(NCCNc1ccnc(Nc2ccc(F)cc2)n1)c1cc2ccccc2s1 [GSK1379874],0,0,9,6,0,0,0,0,0,0
N#Cc1c(N2CCOCC2)sc(-c2ccn[nH]2)c1-c1ccc(Cl)cc1,12,0,0,0,0,0,0,15,0,25
NCC(NC(=O)c1cc(-c2cn[nH]c2)c(-c2ccnc3[nH]ccc23)s1)c1ccccc1.O=C(O)C(F)(F)F.O=C(O)C(F)(F)F (stereo not shown) [GSK1325775],21,69,14,0,25,91.9,99.1,35,70,76
Cc1c(Cn2c(C)nn3c(=O)cc(N4CCOC(C)C4)nc23)cccc1C(F)(F)F (stereo not shown) [GSK2344444],3,0,11,0,2,0,0,1,0,0
CCc1nc(-c2cccc(C)c2)c(-c2ccnc(NCc3ccccc3)c2)s1,18,0,0,0,0,11,11,9,0,6
Cc1ccc(NC(=O)c2ccnc(N3CCN(C)CC3)c2)cc1-c1ccc(C(=O)NCC2CC2)cc1 [GW775604],0,0,0,0,0,0,0,0,0,33
Cc1cn2c(=O)cc(N3CCOCC3)nc2n1Cc1cccc(Cl)c1Cl [GSK2334006],10,13,39,28,23,35,12,2,3,0
Fc1ccc(-c2ncn(CCCN3CCOCC3)c2-c2ccccn2)cc1 [SB-211742],0,20,0,6,0,6,0,0,2,0
Cc1c2ccc(N(C)c3ccnc(Nc4cccc(S(N)(=O)=O)c4)n3)cc2nn1Cc1ccccc1.Cl.Cl [GW787226],29,98.5,99.9,65,75,0,62,0,0,0
Fc1ccc(-c2ncn(CCCN3CCOCC3)c2-c2cccnc2)cc1 [SB-211743],0,9,0,0,0,2,8,16,0,7
c1ccc(-c2cc(-c3c[nH]nc3-c3ccccn3)ccn2)cc1 [GW576604],0,0,0,0,20,78,1,0,0,17
COc1cc2ncn(-c3cc(OCc4sccc4Cl)c(C(N)=O)s3)c2cc1OC [GSK448459],0,31,67,10,15,86,7,0,0,33
O=C1Cc2cc(Nc3nc(NCc4cccc(S(=O)(=O)C(F)(F)F)c4)ncc3C(F)(F)F)ccc2N1,0,0,0,0,0,8,28,0,30,22

SMILES,%Inh (FLT3-autoinhibited) [%],%Inh (FLT3) [%],%Inh (FLT4) [%],%Inh (FRK) [%],%Inh (FYN) [%],%Inh (GAK) [%],"%Inh (GCN2(Kin.Dom.2,S808G)) [%]",%Inh (GRK1) [%],%Inh (GRK2) [%],%Inh (GRK3) [%]
NS(=O)(=O)c1cccc(-c2ccc3nccc(-c4cccc(S(N)(=O)=O)c4)c3c2)c1 [GW867253],0,0,0,0,0,14,3,27,0,0
CNc1ncnc2[nH]ncc12 [SKF-18355],0,0,0,0,0,0,0,29,0,0
CN1c2ccc(NCc3ccc(F)cc3)cc2-c2c(cnn2C)S1(=O)=O,24,12,0,10,12,0,0,11,0,0
CC(=O)Nc1ccc(COc2ccc(Nc3ccnc4cc(-c5ccccn5)ccc34)cc2)cc1.Cl [GW440148],38,98,99.9,0,47,8,0,0,0,17
Cc1cccc(-c2nc(-c3ccc(S(C)(=O)=O)cc3)sc2-c2ccncc2)c1,2,14,8,0,0,5,0,0,0,3
O=C(NOCC1CC1)c1ccc(F)c(F)c1Nc1ccc(I)cc1Cl,0,0,1,0,0,0,0,0,0,0
O=C(NCCNc1ccnc(Nc2ccc(F)cc2)n1)Nc1ccccc1F [GSK1379880],0,0,0,0,28,0,3,0,0,23
Cc1nnc(-c2ccc3occ(-c4ccc(C(C)O)cc4)c3c2)o1 (stereo not shown),4,0,6,10,15,0,23,0,0,12
CN(C(=O)c1ccc(-c2cc(-c3c[nH]nc3-c3ccccn3)ccn2)cc1)C1CCOCC1 [GW810083],0,8,0,6,1,9,2,10,18,18
CSc1ccc(-c2cc3ncnc(SCC(=O)O)c3s2)cc1,0,0,0,16,4,0,0,0,0,13
Cl.Oc1cccc(Nc2ccnc3cc(-c4ccncc4)ccc23)c1 [GW494601],3,28,97.4,97.6,95.7,76,0,0,0,36
O=C(NCCCN1CCOCC1)c1cccc(Nc2nccc(Nc3ccc(Oc4ccccc4)cc3)n2)c1 [GW663929],33,90.7,4,48,93.5,33,36,8,0,20
Cc1ccc(C(=O)NCC(N)=O)cc1-n1c(C)cc(OCc2ccc(F)cc2F)c(Br)c1=O,0,13,0,25,20,6,0,20,0,0
COc1cc(Nc2nccc(N3CCC(NC(=O)c4cccc(NC(C)=O)c4)C3)n2)cc(OC)c1OC (stereo not shown) [GSK1379754],6,50,23,16,35,44,17,0,0,18
O=c1cc(N2CCOCC2)nc2n(Cc3cccc(Cl)c3Cl)c(C3CC3)nn12 [GSK2358994],0,10,10,0,6,11,0,0,0,0
